Reference: PubChem BioAssay AID1159580 (chemical genetic matrix, 2015)
Among all 5,500 compounds or so, about 2,000 (36%) were called active. Roughly 18% stayed inconclusive and do not appear here. Cut-off read from the data, not from the text of the source: active = normalized growth mostly below about 0.91 (no sharp cut-off); inconclusive = no clear call, values can overlap the other calls; inactive = mostly above about 0.92. Some of the results follow.

Experiment: chemical genetic growth profiling, strain panel (AID 1159580);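 note: tested at 20 µM; growth read once vehicle control cultures reached saturation at 30 °C; 1 = growth at the plate median or of vehicle wells; lower values mean less growth of the strain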
Conditions: S. cerevisiae deletion strains, growth OD

Measured: normalized growth

CSC(=NS(=O)(=O)c1ccccc1)SC
inactive: locus YAL013W, strain DEP1, active compounds read low 0.985 | locus YBR229C, strain ROT2, active compounds read low 0.979 | locus YDL101C, strain DUN1, active compounds read low 0.98 | locus YDL134C, strain PPH21, active compounds read low 1.01 | locus YDR150W, strain NUM1, active compounds read low 0.938 | locus YEL061C, strain CIN8, active compounds read low 1.03 | locus YGR078C, strain PAC10, active compounds read low 0.985 | locus YHR030C, strain SLT2, active compounds read low 0.83 | locus YHR087W, strain rtc3, active compounds read low 1.02 | locus YJL187C, strain SWE1, active compounds read low 1 | locus YJR043C, strain POL32, active compounds read low 0.96 | locus YJR075W, strain HOC1, active compounds read low 0.977 | locus YKL190W, strain CNB1, active compounds read low 1 | locus YLR058C, strain SHM2 (second series), active compounds read low 0.987 | locus YLR085C, strain ARP6, active compounds read low 0.901 | locus YML094W, strain GIM5, active compounds read low 0.921 | locus YMR219W, strain ESC1, active compounds read low 0.995 | locus YMR263W, strain SAP30, active compounds read low 0.974 | locus YNL153C, strain GIM3, active compounds read low 1 | locus YNL298W, strain CLA4 (second series), active compounds read low 1.02 | locus YNL322C, strain KRE1, active compounds read low 0.971 | locus YNR030W, strain Alg12, active compounds read low 0.989 | locus YPL055C, strain LGE1, active compounds read low 0.978 | locus YPL241C, strain CIN2, active compounds read low 0.945 | locus YPR135W, strain CTF4, active compounds read low 0.941
active: locus YLR039C, strain RIC1, active compounds read low 0.595 | locus YLR262C, strain YPT6, active compounds read low 0.513
